About 79,000 compounds went through this panel and 15% of them were active in at least one assay; those are over-represented in the sample as a whole. Rule as the data show it: active = growth inhibition above about 70%; inactive = the rest.
Assays:
[1] = NCI Yeast Anticancer Drug Screen. Data for the rad50 strain (AID 155);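 also: 0% = growth of vehicle-only cultures of the same strain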; conditions: S. cerevisiae rad50 strain growth inhibition; at 50.0 µM; stronger effect = higher value
Method in brief: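 Genetically altered yeast (DNA repair pathway); compound treatment; growth inhibition vs vehicle ctrl.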

[2] = NCI Yeast Anticancer Drug Screen. Data for the mec2-1 strain (AID 157); conditions: S. cerevisiae mec2-1 strain, at 50.0 µM, stronger effect = higher value
Method in brief: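 Readout is yeast growth inhibition, normalised to vehicle-treated controls, in the mec2-1 strain exposed to compound.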

[3] = NCI Yeast Anticancer Drug Screen. Data for the sgs1 mgt1 strain (AID 161);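 also: 0% = growth of cultures given vehicle only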; conditions: S. cerevisiae sgs1 mgt1 strain, at 50.0 µM, stronger effect = higher value
Method in brief: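 Growth of a repair-deficient yeast mutant was monitored after compound treatment and expressed as inhibition relative to vehicle-treated cultures.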

[4] = NCI Yeast Anticancer Drug Screen. Data for the cln2 rad14 strain (AID 165);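 also: 0% = growth equal to vehicle treated cultures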; conditions: S. cerevisiae cln2 rad14 strain, at 50.0 µM, stronger effect = higher value
Method in brief: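 Relative to vehicle controls, growth inhibition of compound-treated cln2 rad14 yeast was recorded.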

[5] = NCI Yeast Anticancer Drug Screen. Data for the bub3 strain (AID 167); conditions: S. cerevisiae bub3 mutant strain, at 50.0 µM, stronger effect = higher value
Method in brief: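 Yeast carrying a defined mutation is treated with each compound, and growth is compared with that of vehicle-exposed cells to give inhibition.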

[6] = NCI Yeast Anticancer Drug Screen. Data for the mlh1 rad18 strain (AID 175); conditions: S. cerevisiae mlh1 rad18 strain growth inhibition; at 50.0 µM; stronger effect = higher value
Method in brief: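 Test agents were incubated with a yeast strain of defined genotype (DNA damage repair defect). Inhibition of growth was derived by comparison with vehicle-exposed cultures.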

Measured: growth inhibition

O=C(CC(CC(=O)Oc1c(Br)cc(Br)cc1C(=O)O)C(=O)Oc1c(Br)cc(Br)cc1C(=O)O)Oc1c(Br)cc(Br)cc1C(=O)O
inactive: [1] -17.4% | [2] -23.4% | [3] -10% | [4] 8.7% | [5] -24% | [6] -5.6%

Nc1nc2c(ccc3ccccc32)[nH]1
inactive: [1] -19.8% | [2] 6.8% | [3] 8.4% | [4] 6.5% | [5] 10.3% | [6] 21.6%

Nc1ncnc(Nc2ccc(S(=O)(=O)O)cc2)n1
inactive: [1] -35.9% | [2] -32.6% | [3] -31.1% | [4] -1.25% | [5] -34.9% | [6] -27.2%

CCCCCC(/C=C/[C@@H]1[C@H]2CC(=O)O[C@H]2C[C@H]1N1CCOCC1)OC1CCCO1 (stereo not given in full)
inactive: [1] 0.2% | [2] -6.3% | [3] 11.8% | [4] -35.1% | [5] -29.6% | [6] 11.8%

COC(=O)C(=O)c1cc(C)n(C)c(=O)c1CN1C(=O)c2ccccc2C1=O
inactive: [1] -14.2% | [2] 14.8% | [3] 13.8% | [4] -18.9% | [5] -11.8% | [6] -12.8%

Cc1c(-c2coc(-c3ccc(Cl)cc3)n2)c(=O)n(-c2ccccc2)n1C
inactive: [1] -7.85% | [2] -43.2% | [3] -22.1% | [4] -9.9% | [5] 7.4% | [6] -6.6%

CCN(CC)C(=O)C1CCN(Cc2ccc3c(c2)CCC3)CC1
inactive: [1] -4.1% | [2] 42.5% | [3] -1.2% | [4] -16.6% | [5] 2.9% | [6] 3.95%

CN1C(c2ccccc2)=C(C#N)C(=O)CC(c2cccs2)N1C (stereo not given)
inactive: [1] -8% | [2] 7.45% | [3] 33.6% | [4] -1.5% | [5] 8.15% | [6] 8.25%

CC(C)(C)OC(=O)NC(CCC(=O)OCc1ccccc1)C(=O)NCCCO (stereo not given)
inactive: [1] -11.8% | [2] -35.3% | [3] 8.4% | [4] -9.35% | [5] -15.7% | [6] 9.8%

COc1nc2cc(C)c(C)cc2n1C1OC(CO)C(O)C1O (stereo not given)
inactive: [1] -12.6% | [2] 16.4% | [3] 6.95% | [4] -8.3% | [5] -0.9% | [6] -7%

C[C@H](CCc1nc(C#N)c(N)o1)[C@H]1CC[C@H]2[C@@H]3[C@@H](O)CC4C[C@@H](O)CC[C@]4(C)[C@H]3C[C@@H](O)[C@]12C (stereo not given in full)
inactive: [1] 26.4% | [2] 9.8% | [3] 10.7% | [4] 9.55% | [5] -9.1% | [6] -2.85%

COc1cc(/C=C(\C#N)c2ccccc2)cc(OC)c1
inactive: [1] 43.8% | [2] -13.5% | [3] -9.6% | [4] -9.8% | [5] 17.4% | [6] -28.9%

CCCCCCCCCCCCCCCCSS(=O)(=O)O
inactive: [1] 8.5% | [2] 15.7% | [3] 15.8% | [4] -1.15% | [5] 0.15% | [6] 4.9%

CCCCCCCCCc1ccc(OC(=O)CCC)cc1
inactive: [1] 2.4% | [2] -22.6% | [3] -15.1% | [4] -50% | [5] -2.95% | [6] 20.7%

O=C(O)c1cc(-c2ccc(-c3ccccc3)cc2)nc2cc3ccccc3cc12
inactive: [1] -15.7% | [2] -3.9% | [3] -2.15% | [4] -20.6% | [5] -54.9% | [6] 22%

Cn1c(=O)c2c(nc(OC3CCCCC3)n2C)n(C)c1=O
inactive: [1] 14.1% | [2] -1.3% | [3] 29.4% | [4] 26.1% | [5] 57.5% | [6] -2.95%

CCCCC1=CC1(C#N)[N+](=O)[O-] (stereo not given)
inactive: [1] 33.4% | [2] 11.5% | [3] 20.5% | [4] 21.6% | [5] 17.3% | [6] 27.8%

Cn1cc(C2NC(=O)c3ccccc3N2)c2ccccc21 (stereo not given)
inactive: [1] -25.1% | [2] -15.7% | [3] -7.1% | [4] 12% | [5] -15% | [6] -11.7%

CCN(CC)C(=O)C1=C(C)NC(C)=C(C(=O)N(CC)CC)C1
inactive: [1] -36.7% | [2] -55% | [3] -18.6% | [4] -22.1% | [5] -8.35% | [6] -68.5%

N#CC(NC12CC3CC(CC(C3)C1)C2)c1ccc2c(c1)OCO2 (stereo not given)
inactive: [1] -14.9% | [2] -5.6% | [3] -20.9% | [4] -17.1% | [5] -47.8% | [6] -44.4%

C(=C\c1ccc(-c2ccccc2)cn1)/c1ccccc1
inactive: [1] -8.5% | [2] -15.8% | [3] -3.45% | [4] -26.6% | [5] 24.8% | [6] -12%

CC(C)C(NC(=O)CI)C(=O)Nc1ccc(C(=O)O)c(O)c1 (stereo not given)
inactive: [1] 24.2% | [2] 20.5% | [3] 5.7% | [4] -11.6% | [5] 7.1% | [6] 24.1%

O=Cc1cccs1
inactive: [1] 23% | [2] -2% | [3] 7.85% | [4] -14.6% | [5] 8.3% | [6] 33.9%

C=C1CN(C(=O)NCCCl)C1
inactive: [1] 10.6% | [2] 17.4% | [3] 4.15% | [4] -11.3% | [5] 4.1% | [6] -7.8%

CC(C)(C)c1ccc(SC(=O)Nc2cccc(Cl)c2Cl)cc1
inactive: [1] 8.35% | [2] 14.3% | [3] 18.1% | [4] 13.8% | [5] 24.4% | [6] 20.9%

N#CSCC(Cl)=CCl (mixture of isomers)
inactive: [1] 2.95% | [2] 0.95% | [3] -4.4% | [4] 12.5% | [5] 0.5% | [6] -19.6%

CS(=O)(=O)c1c(N)c2nc(Cl)cn2c2nc3ccccc3nc12
inactive: [1] -11.4% | [2] -2.1% | [3] -10.3% | [4] -9.15% | [5] -27.1% | [6] -16.5%

Cc1ccc(S(=O)(=O)OCCOCCOc2ccc(C(C)(C)CC(C)(C)C)cc2)cc1
inactive: [1] 49.7% | [2] 1.05% | [3] 34% | [4] 4.3% | [5] 3.8% | [6] 27%

C=CC(C)(C)c1c(OC(C)=O)cc2oc3c(OC(C)=O)c(OC(C)=O)cc(CC=C(C)C)c3c(=O)c2c1O
inactive: [1] 34% | [2] 12.3% | [3] 11.2% | [4] 7.35% | [5] -5.85% | [6] -0.55%

COc1cc(C(CC(=O)O)CC(=O)O)cc(OC)c1OC
inactive: [1] -2.45% | [2] -8.8% | [3] 25.4% | [4] 7.05% | [5] 15.6% | [6] 12.6%

CC(C)C(C)(O)c1ccccc1 (stereo not given)
inactive: [1] -3.15% | [2] -28.8% | [3] 5.35% | [4] -10.9% | [5] 0.35% | [6] 0.9%

CCOc1c(N=Nc2cccc(Cl)c2)c(-c2ccccc2)nn1C(N)=S
inactive: [1] -3.4% | [2] -10.3% | [3] -24.2% | [4] 2.15% | [5] 35.5% | [6] 20.8%

CC1CC/C(=N\O)CCCCC(=O)O1 (stereo not given)
inactive: [1] -3.45% | [2] -0.35% | [3] 2.15% | [4] -33.4% | [5] 2.9% | [6] 0.85%

N#CC1=C2CCCC(C#N)=C2CCC1
inactive: [1] 0.95% | [2] -1% | [3] -4.55% | [4] -40.1% | [5] -21.3% | [6] -13.8%

CC1=CC(C)(C)N=C2SC(=O)c3nc4ccccc4c(=O)n3N12
inactive: [1] 10.7% | [2] 2.35% | [3] 13.8% | [4] -11.3% | [5] 15.1% | [6] 16.6%

N/C(=N\c1nc(N)cc(N)n1)Nc1ccc(S(N)(=O)=O)cc1
inactive: [1] -15.2% | [2] 4.25% | [3] -6.25% | [4] -32.2% | [5] -5.6% | [6] -4.15%

Cc1nc(N)nc(CCC(=O)Nc2cccc(C(F)(F)F)c2)c1-c1ccc(Cl)cc1
inactive: [1] 12.2% | [2] -2.9% | [3] 6.7% | [4] 7.45% | [5] -3.6% | [6] 11.1%

Cc1ccc(-c2cc(=O)c(=O)[nH][nH]2)cc1
inactive: [1] -12.5% | [2] 22.1% | [3] -11.6% | [4] 4.85% | [5] -13.7% | [6] 27.2%

CCCCC(CC)(CO)CCC (stereo not given)
inactive: [1] -8.75% | [2] -19% | [3] -13.7% | [4] 2.55% | [5] -9.45% | [6] 4%

Cn1c(=O)c2c(nc3sc4nc5ccccc5nc4n32)n(C)c1=O
inactive: [1] -9.7% | [2] -15.9% | [3] -5.45% | [4] -25.4% | [5] -30.4% | [6] 13.1%

— PubChem BioAssay (NCI)
